Laboratory results: paper PMC4336329 (PLoS ONE, 2015)
Screen size: about 310,000 compounds; about 14,000 (4.5%) showed an effect of 50% or more. Effects have a minus sign here. This excerpt belongs to a sample that is enriched for strong results.

These molecules were tested against human ether-à-go-go-related gene (hERG) potassium channel (human, UniProt Q12809) (assay: primary screen, population patch clamp on CHO cells stably expressing hERG; higher = less effect of the substance).
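Note: peak tail current of the secondary pulse compared with the same well before compound.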

Sequence of human ether-à-go-go-related gene (hERG) potassium channel (Q12809 whole entry, looked up): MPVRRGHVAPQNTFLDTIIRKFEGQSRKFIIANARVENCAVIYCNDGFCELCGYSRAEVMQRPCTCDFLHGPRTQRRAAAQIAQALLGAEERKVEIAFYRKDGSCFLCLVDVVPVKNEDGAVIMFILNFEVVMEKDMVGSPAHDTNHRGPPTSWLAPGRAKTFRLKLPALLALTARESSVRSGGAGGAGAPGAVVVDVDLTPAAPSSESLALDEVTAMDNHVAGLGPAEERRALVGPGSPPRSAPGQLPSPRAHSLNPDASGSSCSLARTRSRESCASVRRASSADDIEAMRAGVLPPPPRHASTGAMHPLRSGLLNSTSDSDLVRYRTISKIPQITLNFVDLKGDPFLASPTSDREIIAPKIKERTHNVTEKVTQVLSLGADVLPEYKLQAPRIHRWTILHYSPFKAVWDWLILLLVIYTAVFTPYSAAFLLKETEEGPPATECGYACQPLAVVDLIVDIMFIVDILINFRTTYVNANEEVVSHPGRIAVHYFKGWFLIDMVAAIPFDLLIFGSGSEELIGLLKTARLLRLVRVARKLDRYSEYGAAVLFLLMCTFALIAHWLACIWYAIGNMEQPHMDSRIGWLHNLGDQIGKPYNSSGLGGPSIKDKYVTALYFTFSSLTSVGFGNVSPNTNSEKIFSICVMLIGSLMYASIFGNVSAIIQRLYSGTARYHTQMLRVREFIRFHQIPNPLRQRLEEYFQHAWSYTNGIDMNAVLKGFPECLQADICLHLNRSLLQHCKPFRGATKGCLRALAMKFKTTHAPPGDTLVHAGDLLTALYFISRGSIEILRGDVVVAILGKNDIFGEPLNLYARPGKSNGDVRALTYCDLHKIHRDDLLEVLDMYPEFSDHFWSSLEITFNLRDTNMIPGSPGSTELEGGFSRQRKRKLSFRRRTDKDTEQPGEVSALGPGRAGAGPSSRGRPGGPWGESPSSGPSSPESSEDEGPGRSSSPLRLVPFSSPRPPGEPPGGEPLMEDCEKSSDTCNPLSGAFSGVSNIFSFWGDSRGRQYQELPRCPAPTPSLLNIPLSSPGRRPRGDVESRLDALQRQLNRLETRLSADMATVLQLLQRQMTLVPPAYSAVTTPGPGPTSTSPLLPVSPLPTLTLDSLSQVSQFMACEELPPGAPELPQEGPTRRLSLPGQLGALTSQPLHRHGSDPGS

Structure (SMILES) | hERG current change (%, negative = inhibition) at 10uM [%]
CCCCn1c(-c2csc(C(C)C)c2)n[nH]c1=S | 20.9
C=C(C)Cn1c(C2CC(=O)N(c3ccccc3F)C2)nc2ccccc21 (stereo not drawn) | -27
O=C(CCc1ccccc1Cl)Nc1ccc(S(=O)(=O)N2CCOCC2)cc1 | -4.49
OC1(c2ccc(F)cc2)CSC(=Nc2cccnc2)N1Cc1ccco1 (stereo not drawn) | -14.2
O=C(Nc1cccc(S(=O)(=O)N2CCCC2)c1)c1ccc2ccccc2n1 | 20.9
Br.CCn1c(=N)n(CC(=O)C23CC4CC(CC(C4)C2)C3)c2ccccc21 | -32.3
CCCCNC(=O)N1CCN(Cc2ccc(F)cc2)CC1 | -11.3
COc1ccc(CCNCC(O)COc2cccc(Br)c2)cc1OC (stereo not drawn) | -67.3
CN(CCOc1ccccc1)C(=O)c1cc([N+](=O)[O-])cc([N+](=O)[O-])c1 | -56.9
Cc1ccccc1NC(=O)CSc1nnc(-c2ccco2)n1N | 4.14
O=C(CCC(=O)N1CCSc2ccccc21)NCc1ccc(Cl)cc1 | -33.8
N#C/C(=C\c1ccc(-c2cccc([N+](=O)[O-])c2)o1)C(=O)N1CCOCC1 | -6.75
CCCCc1ccc(NC(=O)CSc2nc(=O)n(CCN3CCOCC3)c3c2CCC3)cc1 | -66.5
COc1ccc(OC)c(CN2CCN(c3ccccc3OC)CC2)c1 | -32.7
N/C(=N\OC(=O)CCC1CCCCC1)c1cccc([N+](=O)[O-])c1 | -15.1
COc1ccc(-c2cc(C)no2)cc1S(=O)(=O)N1CCCN(Cc2ccc(F)cc2)C1 | -16.9
CC(=O)c1cccc(NS(=O)(=O)c2ccc3c(c2)oc(=O)n3C)c1 | -6.14
COc1ccccc1NC(=O)CN1C(=O)NC2(CCCCCCC2)C1=O | 1.08
Cc1ccc(CC(=O)Nc2cc(C)ccn2)cc1 | 11.2
CCOc1ccccc1N1CCN(C(=O)CNC(=O)c2ccccc2F)CC1 | -51.1
CCOc1ccc(OCC)c(NC(=O)CN2CCN(C(=O)c3ccco3)CC2)c1 | -59

Structure (SMILES) | hERG current change (%, negative = inhibition) at 10uM [%]
Cc1cc(=O)[nH]c(SCC(=O)Nc2nc(-c3ccccc3)c(-c3ccccc3)o2)n1 | 3.76
O=C(c1ccccc1S(=O)(=O)NCC(O)COc1ccc([N+](=O)[O-])cc1)N1CCCCC1 (stereo not drawn) | -56.8
Cc1cccc(C)c1NC(=O)N1CCC(C(=O)c2ccc(F)cc2)CC1 | -22.6
C=COCCn1c(-c2nonc2N)nc2ccccc21 | -3.07
O=C(NCCc1ccccc1)C1CCN(C(=O)Nc2ccccc2)CC1 | 8.37
O=C(Cc1ccc(Cl)cc1)N1CCN(c2ccccc2)CC1 | -12.2
CCOc1ccc(NS(=O)(=O)c2ccc(NC(=O)C3CCCO3)cc2)cc1 (stereo not drawn) | 20.7
O=C(O)CCn1c(-c2ccccc2)cc2c1CCCC2=O | 14.1
COCCNC(=O)c1onc(CSc2ccc(F)c(F)c2)c1C(=O)NCCOC | -25.5
CCOC(=O)c1c(-n2c(C)cc(C=C3C(=O)NC(=S)NC3=O)c2C)sc2c1CCCC2 | -5.55
OCC1(CCOc2ccccc2)CCN(Cc2cn[nH]c2-c2ccc(F)cc2)CC1 | -71.6
O=C(Nc1ccccc1Cl)c1sccc1-c1ccccc1 | -2.39
Cc1ccc(C(=O)N/C(=C/c2ccco2)C(=O)O)cc1 | -3.15
COc1ccc(N2CCN(S(=O)(=O)c3ccc4c(c3)CCCC4)CC2)c([N+](=O)[O-])c1 | 6.51
CCCCCCC1CC(C)(/C(C)=N/NC(N)=O)OC1=O (stereo not drawn) | -50.1
Cc1oc(-c2cccc(Cl)c2)nc1CS(=O)(=O)CC(=O)NCc1ccco1 | -28.2
CCc1ccccc1NC(=O)CN(C)C(=O)CSc1nc2cc(Cl)ccc2s1 | 17.8
C[C@]12CC[C@@H]3c4ccc(O)cc4CC[C@H]3[C@@H]1CC[C@@H]2OC(=O)CCC1CCCC1 | 14
CCc1nnc(NC(=O)CCS(=O)(=O)c2ccccc2)s1 | 23.8
COCc1nc2ccccc2n1Cc1cccc(C)c1 | -12.8
Oc1ccc(-c2cccc(-c3ccc(O)cc3)n2)cc1 | 15.5

Structure (SMILES) | hERG current change (%, negative = inhibition) at 10uM [%]
Cc1cc(C)nc(N2CCCC(CCC(=O)NCc3ccc(F)c(F)c3)C2)n1 (stereo not drawn) | -1.25
COc1ccc(C(NC(=O)C2C3C=CC(C3)C2C(=O)O)c2ccccc2)cc1 (stereo not drawn) | -4.58
Cc1c(NC(=O)CN2C(=O)c3cccc4cccc2c34)c(=O)n(-c2ccccc2)n1C | 4.55
CCN1CCN(CC(O)COc2ccc(C(C)=O)cc2)CC1.Cl (stereo not drawn) | 2.15
COc1ccc(NC(=O)C2CCN(S(=O)(=O)c3cccc4cccnc34)CC2)cc1OC | 9.47
COc1ccccc1C(=O)Oc1cc(N)n(S(=O)(=O)c2ccc(C)cc2)n1 | -7.77
COc1ccc(N2CC(C(=O)Nc3nc4ccccc4s3)CC2=O)cc1 (stereo not drawn) | -48.9
CCSc1oc(-c2ccco2)nc1S(=O)(=O)c1ccccc1 | -12.8
Cc1ccc(-n2c(SCC(=O)N3CCCCC3)nc(O)cc2=O)cc1 | 16.1
O=[N+]([O-])c1ccc(N2CCN(Cc3cccc([N+](=O)[O-])c3)CC2)cc1 | -71.8
CCN1CCN(c2ccc(S(=O)(=O)N3CCOCC3)cc2NC(=O)/C=C/c2ccc(OC)c(OC)c2)CC1 | 10.4
O=C(CN1CCN(c2ccc(F)cc2)CC1)Nc1nccs1 | -1.39
Cc1ccccc1/C=N/NC(=O)Cc1ccc(Cl)cc1 | 17
CCN1CCN(C(=O)c2ccc(COc3ccc(Cl)cc3)o2)CC1 | -52.5
COc1ccc(-c2ccnc3nc(-n4cccc4)nn23)cc1 | -14.7
O=C(C1CCN(S(=O)(=O)c2cccc3cccnc23)CC1)N1CCn2c1nc1ccccc12 | -9.66
COc1ccc(C(=O)CSc2nnc(CN3CCCC3)n2-c2ccc(F)cc2)c(OC)c1 | -23
COc1ccc(C(=O)Nc2ccccc2NC(=O)c2ccco2)c(OC)c1 | -21.9
CC(C)(C)c1ccc(C(=O)N2CCC3(CC2)NCCc2[nH]cnc23)cc1 | -8.51
O=C(Nc1ccc(F)cc1)OC1CN2CCC1CC2 (stereo not drawn) | -27.5
CCOC(=O)C1(Cc2cccc(OC)c2)CCCN(Cc2nccn2CC)C1 (stereo not drawn) | -30.8

Structure (SMILES) | hERG current change (%, negative = inhibition) at 10uM [%]
C/C(=C\c1ccco1)CN1CCC(N2CCC(C(=O)N3CCOCC3)CC2)CC1 | -78.9
O=C(Nc1nc2ccc(Cl)cc2s1)c1ccc(Br)o1 | 4.25
NC(=O)CCn1c(C(=O)c2ccc(Cl)cc2)c2ccccc2[n+]1[O-] | -23.7
Cc1ccccc1C(=O)Nn1cnnc1 | 3.49
Cc1nn(C)c(C)c1S(=O)(=O)N(CC(=O)NCCN1CCOCC1)c1ccc(C(C)C)cc1 | -2.41
CC1CCc2nc(NC(=O)CN3CCOCC3)sc2C1 (stereo not drawn) | -4.5
OCC1(Cc2ccccc2)CCCN(Cc2ccc(-c3ccco3)cc2)C1 (stereo not drawn) | -5.88
O=C(N/N=C/c1ccc(-c2cccc([N+](=O)[O-])c2)o1)c1ccc([N+](=O)[O-])cc1 | -40
COc1ccc(/C=N/NC(=O)c2ccn[nH]2)cc1CN1CCOCC1 | -14.8
CCn1c(NCc2ccc(N(C)C)cc2)nc2ccccc21 | -41.2
CNCc1c(OCc2ccccc2)ccc2ccccc12.Cl | -34.1
COc1ccc(F)cc1C(=O)C1CCCN(Cc2ccc(Oc3ncccn3)cc2)C1 (stereo not drawn) | -64.2
CCOC(=O)N1CCC(N2CCCC(CO)(Cc3cccc(Cl)c3)C2)CC1 (stereo not drawn) | -49
COc1ccc2cc(C3(C)NC(=O)NC3=O)ccc2c1 (stereo not drawn) | -0.239
O=C(CCCN1C(=O)/C(=C\c2cccs2)SC1=S)Nc1cccc(C(=O)O)c1 | 9.57
Cn1nc(C(F)(F)F)c(-c2cccc(C(F)(F)F)c2)c1NC(=O)c1ccco1 | -66.6
CC(=O)c1cc(CN2CCC(n3nccc3NC(=O)c3ccccc3C)CC2)cs1 | -57.8
CCC(C)[C@H](NC(=O)NCc1ccccc1Cl)C(=O)OC (stereo partly drawn) | 12
O=C(OCCCN1CCCCC1)c1ccc(O)cc1 | -54.6
O=C(NCCCN1CCOCC1)NC12CC3CC(CC(C3)C1)C2 | 1.72
CCOC(=O)N1CCN(Cc2nc3cc(NC(=O)c4cccs4)ccc3n2C)CC1 | -74.7
